Test results as given in PubChem BioAssay (NCI).
The panel holds about 79,000 compounds, 15% with a hit somewhere; the sample as a whole holds those more often. Values without a mark were called inactive. No stated cut-off is given here; in the data, active means growth inhibition above about 70%; inactive means the rest. Where a SMILES comes first, the peptide text is derived from it. The star is where a group is joined. Myristoyl = CCCCCCCCCCCCCC(=O)*

Test: NCI Yeast Anticancer Drug Screen. Data for the cln2 rad14 strain (AID 165);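 further: 0% = growth equal to vehicle treated cultures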
Settings: S. cerevisiae cln2 rad14 strain, at 50.0 µM, active compounds read high
Outline: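 Yeast strain cln2 rad14, bearing defects in cell cycle control and DNA repair, serves as the test system; values reflect growth inhibition compared with vehicle.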
In the case of `NS(=O)(=O)c1ccc(NC2=CC(=O)C(=O)c3ccccc32)cc1`, the growth inhibition is reported as 2.4%.
Molecule `O=[N+]([O-])c1ccccc1C=NC12CC3CC(CC(C3)C1)C2` has a growth inhibition of -49.2%.
In the case of `c1ccc(SCCP(CCP(c2ccccc2)c2ccccc2)c2ccccc2)cc1` (stereo not given), the growth inhibition is reported as 22.4%.
For `CC(=O)CC(=O)NCCCN1CCCCCC1`, the growth inhibition was -1.05%.
Work on `CCCCCCCC(=O)OCC1OC(n2cc(F)c(=O)[nH]c2=O)C(NC(=O)OCc2ccccc2)C(O)C1O` (stereo not given) yielded a growth inhibition of -7.1%.
Molecule `NNC(=O)CSc1ncnc2nc[nH]c12` has a growth inhibition of -3%.
For `Cc1ccc(-c2nc(-c3nccc4ccccc34)oc2-c2ccccc2)cc1`, the growth inhibition was -28.4%.
Molecule `CCc1nnc(CC)n1N` has a growth inhibition of -10.6%.
Work on `O=C1CCCC2=C1CC1=C(CCCC1=O)N2c1ccc([N+](=O)[O-])cc1` yielded a growth inhibition of -10.3%.
`CC(=O)Nc1ccc(/C=N\NC(=S)Nc2ccc(F)cc2)cc1` gave a growth inhibition of -53.1%.
`COc1cccc(-c2nsc(=O)o2)c1` showed a growth inhibition of -1.4%.
With `O=C1N=C2C=CC=CN2CC1O` (stereo not given) the growth inhibition was -13.2%.
`CC1(C)N=C(N)N=C(N)N1CCCCc1ccccc1` showed a growth inhibition of -25.4%.
In the case of `CC#Cc1c(C#CC)c(OC)c2c(c1OC)C(=O)c1ccccc1C2=O`, the growth inhibition is reported as 3.3%.
`COc1ccc(CCN=C(N)CCl)cc1` showed a growth inhibition of 6.65%.
With `S=C(Nc1c2c(nc3ccccc13)CCCC2)Nc1c2c(nc3ccccc13)CCCC2` the growth inhibition was 9.8%.
Molecule `CC1(C)CC(=O)C2(C)C(C1O)C2C1C2C(O)C(C)(C)CC(=O)C21C` (stereo not given) has a growth inhibition of -6.75%.
For `CC(=O)c1c2c(cc3c1CC1(C3)Cc3cc4c(c(C(C)=O)c3C1)CCC4)CCC2`, the growth inhibition was -5.45%.
Molecule `O=C1OC(=O)C2C1C1C=CC2C1(c1ccccc1)c1ccccc1` (stereo not given) has a growth inhibition of -5.65%.
`CCC1(C)C(=O)SC(=S)N1C` (stereo not given) showed a growth inhibition of -8.4%.
For `CCN(CC)c1ccc(N=C2C=C(C(=O)Nc3ccccc3)C(=O)c3ccccc32)cc1`, the growth inhibition was 6.25%.
Molecule `O=C(CCN1CCCC1)c1ccccc1` has a growth inhibition of 5.45%.
`CC(=O)C1CN(C)CCC1=O` (stereo not given) gave a growth inhibition of -11.2%.
In the case of `CC1=NNC(=O)C1(C)C`, the growth inhibition is reported as 26.1%.
With `Cc1cc(C)c2c(ccc3ccccc32)n1` the growth inhibition was -5.75%.
Molecule `O=C(Oc1cccc2ccccc12)c1cccnc1` has a growth inhibition of -38%.
`NS(=O)(=O)c1ccc(N=C2C(=O)Nc3ccccc32)cc1` showed a growth inhibition of 17.6%.
For `CCCCCCCCCCCCCC(=O)NCC(=O)NC(CO)C(=O)NC(CO)C(=O)NC(CCCCN)C(=O)NC(CO)C(=O)NC(CCCCN)C(=O)N1CCCC1C(=O)NC(CCCCN)C(=O)NC(CC(=O)O)C(N)=O` (stereo not given) (Myristoyl-GSSKSKPKD-NH2; configuration not given here), the growth inhibition was 6.1%.
For `CC12CC3(Nc4ccccc4C3(C)O)OC1(C)c1ccccc1N2` (stereo not given), the growth inhibition was 1.25%.
`OCC=C1CCCCCC1` gave a growth inhibition of -4.25%.
`O=C1NCC/C1=C\c1ccccc1` gave a growth inhibition of -8.05%.
`COc1ccc(N=NC(=S)NNc2ccc(OC)cc2Oc2ccccc2)c(Oc2ccccc2)c1` showed a growth inhibition of 11.8%.
In the case of `C[C@@H](O)CO`, the growth inhibition is reported as 3.75%.
`CCOC(=O)C1/C(=C\O)C(=O)c2cc(OC)c(OC)cc2C1c1ccc(OC)c(OC)c1` (stereo not given) gave a growth inhibition of 8.35%.
`COc1cc(OC)c(NC(=O)Nc2ccc([N+](=O)[O-])cc2OC)cc1Cl` gave a growth inhibition of -49.1%.
`Cc1cccc(CC(N)C(=O)O)c1` (stereo not given) gave a growth inhibition of -3.3%.
Work on `NC(N)=Nc1cccc2ccccc12` yielded a growth inhibition of -12.8%.
For `O=Cc1[nH]c(=S)[nH]c(=O)c1Cc1cccc(Cl)c1`, the growth inhibition was 56.2%.
`C1CCN(CCC2CCNCC2)C1` showed a growth inhibition of 13.5%.
In the case of `O=C(O)c1cccc2c1cc(Br)c1ccccc12`, the growth inhibition is reported as -42.5%.
